Drawing on PubChem BioAssay AID1347426 (Functional Genomics Laboratory (NCATS/FGL), 2020), this text covers median seed-adjusted z-score for 69 sequences.

Screen size: about 31,000 sequences; about 1,400 (4.5%) were called active.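 Rule for the calls: active = median seed-adjusted z-score above 1 or below -1; inactive = the rest.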 This excerpt belongs to a sample that is enriched for actives.

The nature of the assay: Novel Modifiers of Survival Motor Neuron (SMN) Protein: Gene Identification via Genome-wide siRNA Screen.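 Note: luminescence tracks full-length SMN protein made from the SMN2 reporter.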 The following applies: HEK293T SMN2-luciferase reporter, siRNA knockdown, 72 h; actives lie on both sides. The essentials:
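Steps: spot 1 pmol siRNA, add Lipofectamine RNAiMax in serum-free DMEM, seed HEK293T SMN2–luciferase reporter cells; incubate 72 h at 37 °C; add ONE-Glo; normalize luminescence to control siRNA, log10, MAD. Candidates: |MAD| > 1.0.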
A general note: In a reporter assay the amount or activity of a reporter protein is the signal.
Regarding GCAAGGAAGAAAUUUGUGATT against ERCC1, the median seed-adjusted z-score is -0.566 (inactive).
To CAAUAGCUGAAAUAAUAGATT against KPNA3 belongs 0.383 (inactive); to GAUGCAUCAUCUGAAUAAATT against CPA6, 0.343 (inactive); to CAUGAACAGUUUAUCGUAATT against FMR1, 0.504 (inactive).
To CAAACUAUCUCUGAAAAUATT against TRYX3 belongs 2.3 (active); to GGAUGUUAGUAAACUCUCUTT against PSMA4, 0 (inactive); to GCACGUCGAGCAAUCCAAATT against MYOD1, 0.309 (inactive).
Turning to GACCAGAUGUGGAUGUAAATT against MIB1, the median seed-adjusted z-score is 0 (inactive).
With GAGCGAGUUUUACCUGAUATT against ABCA10, the median seed-adjusted z-score is -0.104 (inactive).
Consider ACAUAUAGGUAUCGACCAATT against PRICKLE2, for which the median seed-adjusted z-score was -1.12 (active).
Consider CGAAUUCAGGUCAACAAUATT against TRERF1, for which the median seed-adjusted z-score is -0.0952 (inactive).
To CGCUAUGAUCUGUACCACATT against TMEM147 belongs 0.233 (inactive); to CAUCCGUUCCAUACAUGUATT against AEBP2, -0.212 (inactive); to GAAUAUCGGCAGAGAGAUATT against RNF12, 0.29 (inactive).
To CGUGUUCCGAGAAAACGAATT against PLEKHM2 belongs 0.593 (inactive); to GGGAGAUUCUCCAACUAAATT against SR140, 1.16 (active).
The value for AGAACUUCAUGGACAUAGATT against CNR1 was 0.0359 (inactive).
With GGCUUGCGCAAGAUCAAUATT against ATRNL1, the median seed-adjusted z-score was -0.142 (inactive).
To GUAGCUCAUUUGUAAGGAATT against ZNF578 belongs -0.808 (inactive); to GCAUCCGGAUUCUUGAUGATT against PGK2, -0.127 (inactive); to CAUCCGAUCUGAUAGGUCUTT against EFEMP1, 0.0157 (inactive).
To GAUUACCCUUAGAUCAUAUTT against NARG1 belongs -1.02 (active); to UCCCAGUGAUUAUACGUUATT against ARPC4, -0.211 (inactive).
For AGGAGGUUACGGCACAAAATT against STK11, the median seed-adjusted z-score is 0.348 (inactive).
To CAGGAUCUACGAUAAGGUATT against ACSL5 belongs 0.109 (inactive); to GAGGGUCUCUUCUUAAGUATT against CAD, 2.37 (active); to CCAAGUCCCAUACAACAAATT against C1S, -0.561 (inactive).
The value for UGACCUACGAGGAAAUUCATT against PFKFB4 was 0.149 (inactive).
To GGGAAGAUCCUGUACAUCUTT against PER2 belongs -0.113 (inactive).
Turning to GGACUCUCAUGAGUGCUGATT against ACP2, the median seed-adjusted z-score was -0.00569 (inactive).
With CAAAGUGACCAAGCAGAGATT against SF3A2, the median seed-adjusted z-score is -1.7 (active).
Turning to CGACUGGAUGUAUAAGCAUTT against TGIF2LX, the median seed-adjusted z-score is -0.568 (inactive).
The value for CAAACAUCCAUAUCUAUGATT against NMT1 was 0.18 (inactive); that for GGAUGGUAGUGUCUGACUUTT against MGLL was 0.288 (inactive).
To CACCCGCGCUCAUGAGAAATT against KLC2 belongs 0.0706 (inactive); to AGAGAGCUCCGAACCUUCUTT against ICAM5, -1 (active); to GGAAAGCAACAUACAGACATT against FABP6, 0.122 (inactive).
The value for CGGGUACAAGGAUUGGUUUTT against ROM1 was 0.41 (inactive); that for GAAUGGACUGGUACCUAUUTT against ALDOB was -1.34 (active).
As to GGCUGUAUCACAUCGGUUATT against CCR2, the median seed-adjusted z-score is -0.00107 (inactive).
The value for CAGAGGUACUCCACGCAGATT against BHLHA15 was -0.199 (inactive); that for GCAAGACCAUCAACAAGAUTT against CHRNE was 0.349 (inactive); that for GCAUCACACUCACAUCCCATT against DNASE2 was -1.23 (active).
As for GGUUUGAUGUAGGCCCAAUTT against MTFMT, the median seed-adjusted z-score is -0.0119 (inactive).
With GAGCUGGGAUGAUAAAGAUTT against AGPAT2, the median seed-adjusted z-score was 0.38 (inactive).
The value for GGACGAGCCUCAUGAAUGATT against SEC11B was 1.04 (active); that for CUACCGUGCAAGUUCAUUATT against CD3D was -0.403 (inactive); that for UAUGGGCUCUUGAACCAAATT against MTNR1B was -0.393 (inactive).
GCACUAGCAGAGUCCGAAATT against OPRK1: the median seed-adjusted z-score was -1.08 (active).
To GGUACUCCAGAGUAUAACATT against CMYA5 belongs -0.858 (inactive); to CCAGUACACUUUUGUCUGATT against CDC5L, -0.628 (inactive).
The value for AUAUAUUGCUUGGAGAUGATT against STK16 was 0.113 (inactive).
Take CCACCUAUAAAGUUCUAAATT against CAPRIN1: the median seed-adjusted z-score is 1.36 (active).
To ACUCCAACCGUACCCUUUATT against PPT2 belongs 0.0334 (inactive); to GGUUCUGACAGACAAUGGATT against DPT, 0.073 (inactive).
With GGAAUCUCAUUUUAUCGUATT against SLC7A2, the median seed-adjusted z-score is -0.245 (inactive).
The value for CAAAUCCAGUGGUGGGUAATT against S100A6 was -0.264 (inactive); that for CGAUAACGACAGUAAAUCATT against CACNA2D1 was -0.541 (inactive); that for CCACUUCUCCACACCUUGATT against NR4A1 was -0.207 (inactive).
The value for GGAGAUACUCCGAACCUCATT against TEX13A was -1.22 (active).
For the sequence CAACUACACUGUCAACUACTT against DTX2, the median seed-adjusted z-score was 0.0597 (inactive).
To CGGUGCUGCUAGACGUGAATT against HSPB6 belongs 0.394 (inactive); to GCUAAGAAGAGAUAAUGAATT against MLKL, 0 (inactive).
The value for AGUUCUCGGAGGUGCUUAATT against CKB was -0.236 (inactive); that for GGAUCACCAACAAUCGCAATT against PDE6A was 1.25 (active).
To GCCUUUUACGCAAACAUGUTT against P2RY8 belongs -0.136 (inactive); to CCUUAGUUCUUCCUCGGAATT against PARP12, -0.287 (inactive); to GACUCGUUGUUGGUCUAAATT against MAP3K7, -0.23 (inactive).
On to CUUCUACAGUGGUCACCUATT against VPS29, for which the median seed-adjusted z-score was -0.408 (inactive).
